Rows were chosen to be rich in hits. Some 11% of all compounds tested hit in one or more screens of this group.
OTUD3 block – blocks human OTUD3 ubiquitin-rhodamine cleavage; Q5T2D3; purified OTUD3, Ub-rhodamine fluorescence, 2 h; inhibition, % at 25 µM; 0.7% of 47,000 active
Target sequence (Q5T2D3 whole entry, looked up): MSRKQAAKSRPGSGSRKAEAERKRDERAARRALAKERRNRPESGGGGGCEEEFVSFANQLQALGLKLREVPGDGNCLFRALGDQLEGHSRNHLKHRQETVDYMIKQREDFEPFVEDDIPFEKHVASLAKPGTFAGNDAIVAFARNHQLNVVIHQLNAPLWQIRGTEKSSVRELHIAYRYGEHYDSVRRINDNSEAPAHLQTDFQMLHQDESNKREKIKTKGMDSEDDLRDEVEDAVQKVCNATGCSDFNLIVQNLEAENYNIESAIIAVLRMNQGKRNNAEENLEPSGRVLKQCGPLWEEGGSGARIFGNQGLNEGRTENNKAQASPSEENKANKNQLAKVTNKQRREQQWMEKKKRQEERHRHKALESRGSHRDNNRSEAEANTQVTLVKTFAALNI
USP17 inh – inhibitors of human USP17 deubiquitinase. A8MUK1. purified USP17, Ub-rhodamine cleavage fluorescence, 3 h. inhibition, % at 50 µM. 6.5% of 47,000 active. AID 1645855
USP30 inh – inhibitors of human USP30 deubiquitinase | Q70CQ3 | purified USP30, Ub-rhodamine cleavage fluorescence | inhibition, % at 25 µM | 5.3% of 47,000 active
USP28 inh – human USP28 deubiquitinase inhibition | purified USP28, Ub-rhodamine cleavage fluorescence, 30 min | inhibition, % at 25 µM | 3% of 47,000 active | AID 1645857
Of the large screens only hits and unclear results are named; the others gave an inactive call. No stated cut-off is given here; in the data, active means inhibition above about 30%; inactive means the rest.

Cc1ccc(NC(=O)CSc2nc3ncc(Br)cc3[nH]2)cc1C	USP17 inh 60 (no result: USP30 inh, USP28 inh)
O=C(Cn1ncc2c(N3CCCCC3)ncnc21)NCc1ccc2c(c1)OCO2	USP17 inh 54.9, USP30 inh 55.4
O=C(c1nnn(-c2ccc(F)cc2)n1)N1CCN(c2ccccc2O)CC1	none
O=C(Nc1ccc(-n2cnc(C(=O)N3CCCC3)c2)nc1)C1CC1	none
COc1ccc(N2CCN(C(=O)c3nnn(-c4ccc(OC)cc4)n3)CC2)cc1	USP30 inh 36
CCn1cc(C(=O)NCc2ccc(F)cc2F)c(=O)c2ccc(C)nc21	USP17 inh 41.3
COc1cc(N)c(Cl)cc1C(=O)OCC(=O)N1CCCC1	none
CC(C)C(=O)N1CCN(S(=O)(=O)c2ccccc2)CC2(CC(=O)N(C)C2)C1 (centres undefined)	none
O=C(NCCc1c[nH]c2ccccc12)NCc1ccc(Cl)cc1Cl	USP30 inh 32
NC(=O)c1nc(C2CCCCC2)nc2c1[nH]c(=O)n2-c1ccc2c(c1)OCO2	none
N#Cc1ccc(Sc2ccccc2)c(NC(=O)c2ccc(F)cc2)c1	USP30 inh 31
Cc1ccn(-c2ccc(NC(=O)C3CCCCC3)cc2)n1	USP17 inh 57
O=C1CCSc2ccc(S(=O)(=O)CCC(=O)N3CCc4ccccc4C3)cc2N1	USP17 inh 39
COc1ccc(Sc2ccc(NC(=O)c3c(F)cccc3F)cc2C#N)cc1	none
COc1ccc([N+](=O)[O-])cc1C1N(c2ccccc2)CCN1c1ccccc1	USP17 inh 31
O=C(NCCc1ccccc1Cl)c1cc(OCc2ccccc2)nc2ccccc12	none
CNc1cc(C2CCCN2C(=O)c2cc3nc(C)cc(C)n3n2)ccn1 (centres undefined)	none
CCn1cc2c(n1)c(=O)n(Cc1ccccc1)c(=O)n2CC(=O)NCc1ccc(C)cc1	OTUD3 block 35, USP17 inh 56, USP30 inh 90
CCc1ccc(NC(=O)c2nnn(-c3cccc(F)c3)c2C)cc1	none
Cn1nc(-c2ccccc2F)c2cc(C(=O)NCCc3ccc(S(N)(=O)=O)cc3)sc21	USP30 inh 32
CCc1ccc2[nH]c(=O)c(CN(C(=O)Nc3ccccc3Cl)C3CCCC3)cc2c1	none
COCCOC(=O)C1=C(C)Nc2nc3ccccc3n2C1c1cc(OC)c(OC)c(OC)c1 (centres undefined)	USP17 inh 33.8
CS(=O)(=O)N1CCCc2cc(C(=O)Nc3ccc4c(c3)OCO4)ccc21	USP28 inh 85.1
CCc1ccc(NC(=O)C2CCN(c3nc4nc[nH]c(=O)c4s3)CC2)cc1	USP30 inh 33.7
O=C(c1ccco1)N(c1ccc(Oc2ccccc2)cc1)c1nc2ccccc2s1	USP17 inh 45
CC(=O)Nc1ccc(Oc2cncc(Cl)c2)nc1	none
COc1ccc(C(=O)Nc2n[nH]c(C)c2-c2cccc(C)c2)c(OC)c1	USP30 inh 72, USP28 inh 34
CC(C)c1cnn2c(NCc3ccccc3)cc(NCCCCCCN)nc12	USP30 inh 37, USP28 inh 40
COc1ccccc1CNC(=O)Cn1cnc2c(-c3ccccc3)csc2c1=O	USP30 inh 33
CC1CCN(S(=O)(=O)c2cn(CC(=O)Nc3ccc(F)c(Cl)c3)cn2)CC1	none
COc1ccc([C@@H]2CN(Cc3cccc(F)c3)C[C@H]2c2cc(=O)[nH]c(C)n2)cc1	none
Cc1c(O)c(O)c(O)c(C=O)c1C=O	USP17 inh 62, USP30 inh 70, USP28 inh 68
CCOc1ccccc1CNC(=O)c1cnc2scc(C)n2c1=O	none
Cc1ccc(C)c(NC(=O)CCc2c(C)nn(-c3cc(N4CCCC4)ncn3)c2C)c1	none
COc1ccc(C(=O)O)cc1S(=O)(=O)N(CCc1ccccc1)Cc1ccccc1	USP30 inh 39.0
O=C(Oc1ccccc1Br)c1cc(-c2ccc3c(c2)OCCO3)on1	USP30 inh 33.3
COc1ccc2occ(-c3ccc4c(c3)OCCO4)c(=O)c2c1	USP30 inh 33
COc1ccc(C2=NC3(CCN(C(=O)Nc4ccccc4)CC3)NC2=O)cc1	none
COc1ccc(C(=O)N2CC[C@@]3(O)CCCC[C@H]3C2)cc1	none (no result: USP30 inh, USP28 inh)
O=C(Nc1ccc(F)cc1)C1CCCN(S(=O)(=O)N2CCCCCC2)C1 (centres undefined)	none
O=C(COc1cccc2c1CCN(Cc1cccnc1)C2=O)Nc1ccc2c(c1)OCCO2	USP17 inh 59, USP28 inh 90
CCCCC/C=C/C=C/C(=O)OC1C(O)CC(c2ccc3c(c2O)C(=O)c2c(O)cc4cc(C)cc(O)c4c2C3=O)OC1C (centres undefined)	USP17 inh 87.6, USP28 inh 36.5
COc1ccc(N=c2oc3cc(O)ccc3cc2C(=O)Nc2ccc(C)cn2)cc1OC	none
CO\C=C(C(=O)OC)/C(C)=C\C=C\c1ccc(OCC=C(C)C)c(O)c1	USP17 inh 40.3
Cc1cc2nc(SCC(=O)c3ccc(O)cc3)[nH]c2cc1C	USP17 inh 49
NC(=O)c1ccc(Oc2ccc(Cl)cc2)nc1	USP17 inh 32, USP28 inh 37
COc1ccc(C)cc1NC(=O)c1cc(-c2ccccc2)c(N2CCOCC2)s1	none
O=C(Nc1ccc2c(c1)OCO2)c1ccc(CN2CCc3ccccc3C2)cc1	USP28 inh 30.5
N#Cc1ccc(Cl)cc1NC(=O)COc1cccnc1[N+](=O)[O-]	USP17 inh 50, USP30 inh 31
Cc1cccc(NC(=O)Nc2ccc(C)c(C)c2)c1	USP30 inh 31.2
O=C(Cn1cnc2sc(-c3ccccc3)cc2c1=O)N(Cc1ccccc1F)C1CC1	USP17 inh 34.4, USP30 inh 35.1, USP28 inh 30.7
COc1ccc(OCc2nc(-c3ccc(N4CCCCCC4)nc3)no2)cc1	none
O=C(Cn1cc(S(=O)(=O)N2CCCC2)ccc1=O)Nc1ccccc1F	none
CCn1c(COc2ccc(OC)cc2)nnc1SCc1ccccc1Cl	USP30 inh 32
COCCNc1nc(SC)nc2c1sc1nc(-c3ccccc3)c3c(c12)CCC3	none
O=C(Cc1nnc(NC(=O)Nc2ccc3c(c2)OCO3)s1)NCc1ccccc1	none
O=C(COc1ncnc2scc(-c3ccccc3)c12)Nc1cc(C(F)(F)F)ccc1Cl	none
CCn1c(COc2ccc(Cl)c3cccnc23)nnc1SC(F)F	USP30 inh 40
CCc1cc(C(=O)Nc2cc(C)ccc2O)no1	none (no result: USP17 inh)
O=C(CSc1nc2ccccc2[nH]1)c1ccccc1F	none
CC(C)c1cc(Nc2ccc(O)cc2)n2nc(-c3cccnc3)nc2n1	none
O=C(Nc1nc2c(s1)CCC2)C1CCN(S(=O)(=O)c2ccc3c(c2)CCCC3)CC1	USP28 inh 49.7
O=C(COc1ccc(Cl)cc1)NCc1cnn2ccccc12	none
CCc1ccccc1NC(=O)c1c(C)sc2c(=O)n(C(C)C)cnc12	none
